Test results from PubChem BioAssay (NCI).
Compounds without any hit were thinned out: in the full panel of roughly 83,000, 20% have a hit.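 Activity criterion: percent growth below 10, measured after cells in 96-well plates were exposed to a single compound concentration for 48 hours.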 A number with no mark means an inactive call. The source made the active and inactive calls.

Columns and labels:
Assay in all cases: NCI-60 one-dose screen, 48 h (100 = growth as untreated, 0 = no growth, -100 = all killed)
Details in all cases: 10 µM unless noted
SR leukemia = test system: SR leukemia
RPMI-8226 leukemia = test system: RPMI-8226 leukemia
OVCAR-8 ovarian = test system: OVCAR-8 ovarian
OVCAR-5 ovarian = test system: OVCAR-5 ovarian
OVCAR-4 ovarian = test system: OVCAR-4 ovarian
SK-OV-3 ovarian = test system: SK-OV-3 ovarian
IGROV1 ovarian = test system: IGROV1 ovarian
OVCAR-3 ovarian = test system: OVCAR-3 ovarian
HS 578T breast = test system: HS 578T breast
NCI/ADR-RES ovarian = test system: NCI/ADR-RES ovarian

| SMILES | growth (SR leukemia) | growth (RPMI-8226 leukemia) | growth (OVCAR-8 ovarian) | growth (OVCAR-5 ovarian) | growth (OVCAR-4 ovarian) | growth (SK-OV-3 ovarian) | growth (IGROV1 ovarian) | growth (OVCAR-3 ovarian) | growth (HS 578T breast) | growth (NCI/ADR-RES ovarian) |
| --- | --- | --- | --- | --- | --- | --- | --- | --- | --- | --- |
| NCCCCCCNc1cc(-c2cccc(OC(F)(F)F)c2)nc2ccc(N3CCCC3)cc12 | -24.7% (active) | -37.8% (active) | 2.63% (active) | 12.6% | -39.8% (active) | 93.6% | -55.6% (active) | -82.4% (active) | -54% (active) | 5.01% (active) |
| O=C(/C(=C\c1ccc([N+](=O)[O-])cc1)S(=O)Cc1ccc(F)cc1)c1ccc(F)cc1 (stereo not given) | 8.47% (active) | -37.6% (active) | 29.3% | 40.4% | 45% | 103% | -19.1% (active) | 18.1% | 40.9% | 20.7% |
| Cc1cnc(C(=O)Nc2nc3ccc(S(=O)(=O)Nc4ccc(C5(C(F)(F)F)CC5)cc4)cc3[nH]2)cn1 | 18.9% | 6.96% (active) | 25.8% | 38.8% | 32.9% | 36.9% | 31.4% | -19.3% (active) | 8.52% (active) | 15.8% |
| C=C(C)[C@@H]1CC[C@]2(C(=O)N[C@H](CO)Cc3ccccc3)CC[C@]3(C)[C@H](CC[C@@H]4[C@@]5(C)CCCNC(C)(C)[C@@H]5CC[C@]43C)[C@@H]12 | -56.8% (active) | -49.3% (active) | -76.3% (active) | -93.5% (active) | -80.9% (active) | -96.2% (active) | -78.8% (active) | -95.9% (active) | -60.5% (active) | -67.6% (active) |
| O=S(=O)(NCCNc1nccc(-c2c(-c3cccc(O)c3)nc3occn23)n1)c1ccccc1 | 75.7% | 92.8% | 79.8% | 117% | 123% | 97.2% | 47.8% | 97.9% | 91.8% | 112% |
| C=C1C(=O)O[C@H]2[C@H]1CC/C(COC(=O)NCc1c[nH]c3ccc(Cl)cc13)=C\CC[C@@]1(C)O[C@@H]21 | 7.4% (active) | -35.5% (active) | -59.2% (active) | -27.7% (active) | -54.7% (active) | 90.5% | -65.8% (active) | -87.2% (active) | 25.3% | 48.1% |
| O=C(CNCCN1CCOCC1)N1c2cccc3cccc(c23)N(C(=O)CNCCN2CCOCC2)C1c1cn(-c2ccccc2)nc1-c1cccc([N+](=O)[O-])c1 | -19.4% (active) | 44.8% | 88.3% | 107% | 90.7% | 109% | 74.3% | 93.6% | 69.1% | 87.7% |
| O=C1Nc2cc(-c3cccc([N+](=O)[O-])c3)ccc2/C1=C/c1ccc[nH]1 | 11.3% | 81.3% | 101% | 48.8% | 45.4% | 59.6% | 54.5% | 70.6% | 102% | 99.2% |
| C[C@@H](Nc1ncnc2ccc(-c3cnc(N)nc3)cc12)c1ccc(F)cc1 | 85.3% | 83.6% | 78.1% | 44.6% | 74.3% | 103% | 28.7% | 69.2% | 69.2% | 86% |
| C=CCN1C(=O)/C(=C/C(=O)OC)S/C1=N\NC(=O)c1cc2ccc1/C=C\c1ccc(cc1)/C=C\2 | 1.79% (active) | -9.36% (active) | 88.2% | 96.1% | 97.1% | 140% | 89.2% | 86.4% | 93.6% | 89.5% |
| COc1cccc(/C=N/NC(=O)c2cnn3c2NC(c2ccccc2)C3)c1Oc1ccccc1 (stereo not given) | 43.1% | 100% | 89% | 97.4% | 98.9% | 90.8% | 78.4% | 42% | 93.4% | 87.9% |
| Cn1ccnc1C(=O)/C=C/c1ccc(CC(=O)Nc2ccc(F)cc2)cc1 | 14.4% | 1.1% (active) | 12.7% | 65.5% | 30.3% | 85.4% | 39.3% | 6.19% (active) | 57.7% | 21.7% |
| CCc1c2c(nc3ccc(OCc4ccc(B(O)O)cc4)cc13)-c1cc3c(c(=O)n1C2)COC(=O)[C@]3(O)CC | -2.77% (active) | 6.35% (active) | 6.94% (active) | 11.5% | 24.2% | -4.91% (active) | 17.6% | 6.75% (active) | 36.7% | -0.104% (active) |
| CCCCCCNC(=O)Nc1ccc2cc3ccc(NC(=O)NCCCCCC)cc3nc2c1 | -33% (active) | 0.729% (active) | -82.7% (active) | 9.67% (active) | 56.9% | 13.2% | 11.4% | -5.6% (active) | -53.7% (active) | 100% |
